High-throughput results (PubChem BioAssay)
Nrf2 activator: Nrf2 pathway activation; AREc32 ARE-luciferase reporter (MCF7-derived line), luminescence, 24 h; Potency, µM (titrated, usually from 46.1 µM), for the others: at the top dose activation, usual class: activators; 410,000 compounds, 0.31% hits; AID 624171; note: % of control where 0% means no effect; nearly all actives have a fitted effect of over 65% in size
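ARE-driven firefly luciferase activity in AREc32 cells measured after a 24 hr compound exposure at 37 deg C, using Steady-Glo reagent and a 30 min room-temperature hold.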
Rango complex inh: inhibitors of Rango-importin beta complex formation; Q14974; Rango CFP/YFP FRET sensor + importin beta, 45 min; Potency, µM (doses to about 92.2 µM), for inactives: at the top dose inhibition of complex formation; 340,000 compounds, 0.031% hits; AID 540263; calls by dose curve;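 note: 0% = DMSO wells and 100% = buffer wells lacking importin beta; nearly all actives have a fitted effect of over 15% in size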
Target sequence (Q14974 whole entry, looked up): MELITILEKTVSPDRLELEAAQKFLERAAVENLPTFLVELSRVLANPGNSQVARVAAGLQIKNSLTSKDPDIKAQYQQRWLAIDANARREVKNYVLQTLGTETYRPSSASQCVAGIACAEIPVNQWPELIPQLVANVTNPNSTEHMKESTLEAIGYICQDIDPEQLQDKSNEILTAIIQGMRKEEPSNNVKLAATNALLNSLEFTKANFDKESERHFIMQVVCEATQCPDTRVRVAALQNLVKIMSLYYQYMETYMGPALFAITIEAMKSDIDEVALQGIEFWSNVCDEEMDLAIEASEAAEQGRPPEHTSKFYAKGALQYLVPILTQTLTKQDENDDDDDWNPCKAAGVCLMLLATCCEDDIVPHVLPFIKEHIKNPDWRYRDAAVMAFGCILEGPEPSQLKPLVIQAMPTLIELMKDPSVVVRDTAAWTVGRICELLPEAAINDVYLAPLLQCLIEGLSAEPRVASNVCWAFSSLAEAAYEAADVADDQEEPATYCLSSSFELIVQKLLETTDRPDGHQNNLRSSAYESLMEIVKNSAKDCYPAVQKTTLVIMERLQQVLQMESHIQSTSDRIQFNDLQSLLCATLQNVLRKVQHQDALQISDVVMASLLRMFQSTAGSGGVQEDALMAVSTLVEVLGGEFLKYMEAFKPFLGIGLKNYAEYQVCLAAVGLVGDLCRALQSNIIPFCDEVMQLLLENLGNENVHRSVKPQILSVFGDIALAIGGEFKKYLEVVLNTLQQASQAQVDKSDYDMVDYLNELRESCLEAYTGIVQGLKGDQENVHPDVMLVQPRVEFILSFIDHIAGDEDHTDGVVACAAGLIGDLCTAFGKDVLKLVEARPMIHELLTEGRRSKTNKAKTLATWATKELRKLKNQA
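FRET biosensor Rango (snurportin 1 IBB between N-terminal EYFP and C-terminal Cerulean), 50 nM in PBS/1 mM DTT/0.02% Tween-20/0.1% BSA, preincubated 5 min RT with compound; 0.125 microM importin beta added, 45 min RT, CFP/YFP FRET ratio read.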
Nrf2 block: blocks Nrf2 signaling. A549 ARE-Fluc reporter, luciferase luminescence, 18-24 h. Potency, µM (highest dose often 46 µM), for the others: at the top dose activity change, negative = inhibition, most hits filed as inhibitors. 360,000 compounds, 2.1% hits. AID 504444; note: % is set by controls: 0 for no effect and ±100 for the full control effect; nearly all actives have a fitted effect of over 60% in size
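Reporter: ARE-Fluc in A549. Exposure: 18-24 h, 37 °C, 5% CO2, 5% FBS OPTI-MEM. Readouts: fluorescent cytotoxicity (CellTiter-Fluor), then luminescent Nrf2 signal after BugLite.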
A549 viability: A549 cytotoxicity, counter-screen for Nrf2 inhibitors. 390,000 compounds, 0.16% hits. AID 504648. A549 ARE-Fluc cells, CellTiter-Fluor viability, 18-24 h. Potency, µM (highest dose often 46 µM), without a hit: top-dose activity change, negative = cytotoxicity, usual class: inhibitors; note: % is set by controls: 0 for no effect and ±100 for the full control effect
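Cytotoxicity counterscreen: CellTiter-Fluor fluorescence was measured in A549 ARE_Fluc cells after 18-24 h of compound exposure in a concentration series. The subsequent BugLite luminescent read reports ARE-luciferase activity.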
Rango release inh: prevents RanGTP from dissociating the Rango-importin beta complex; Biochemical FRET Rango-importin beta, RanGTP-induced dissociation; Potency, µM (series often up to 46.1 µM), for the others: at the highest dose activity change, negative = inhibition; 340,000 compounds, 0.071% hits; AID 540253; calls by dose curve; note: % of control where 0% means no effect; nearly all actives have a fitted effect of over 45% in size
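Compounds preincubate 5 min with complex of recombinant Rango and importin beta in PBS with 1 mM DTT. Ran (0.6 uM) loaded with 2 mM GTP plus 0.2 uM RCC1 starts dissociation; FRET is recorded 45 min later.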
Starred values were filed as active, the others as inactive; ? = inconclusive; / = no result shown; [ ] = another dose, or the depositor's remark. Hits are enriched below; roughly 2.3% of the tested compounds scored in any of these assays. Unless noted, calls come from the whole dose curve; as a rule, active = well fitted curve in the direction sought with a large enough effect; inconclusive = small, poorly fitted or top-dose-only effect, or another doubt; inactive = no such curve, though single readings can be large; an effect the other way counts as inactive or inconclusive. Potency is the fitted concentration of half-maximal effect.

SMILES	Nrf2 activator	Rango complex inh	Nrf2 block	A549 viability	Rango release inh
COc1ccc2ncnc(NCC3CCCO3)c2c1-c1ccc2c(c1)OCO2 (centres undefined)	/	/	?	-24%	/
CC1CCC2(CC1)OCC1(CCC3(COC4(CCC(C)CC4)OC3)C1=O)CO2 (centres undefined)	0%	1%	-2%	3%	-5%
Cc1cccc(NC(=S)NC(=O)c2ccco2)c1C	9%	1%	8%	2%	-17%
CC1(C)SC(=S)N(/N=C/c2ccc(O)cc2)C1N(O)C(=O)Nc1ccc([N+](=O)[O-])cc1 (centres undefined)	10%	-3%	16µM*	?	-9%
O=S(=O)(NCc1cn2ccsc2n1)c1cccs1	4%	-1%	?	-1%	-11%
Cc1ccc(C2=CC(c3ccccc3)n3ncnc3N2)cc1 (centres undefined)	1%	?	20%	-2%	?
CC(C)COC(=O)N1CCN(S(=O)(=O)c2ccc3c(c2)CCC3)CC1	2%	-2%	?	10%	-2%
O=C(Cc1ccccc1)Nc1sc2c(c1C(=O)Nc1ccc(Cl)cc1)CCOC2	/	/	-20%	-2%	/
CN1/C(=C\C(=O)c2cncc(Br)c2)C(C)(C)c2ccccc21	1%	?	23µM*	-11%	?
O=C(c1ccco1)N1CCN(c2c([N+](=O)[O-])nn(-c3cccc(Cl)c3)[n+]2[O-])CC1	2%	0%	30%	18%	2%
Cc1ccc(/C=C2\Sc3ccccc3C2=O)s1	11µM*	?	16%	-12%	2.9µM*
CC1CCN(S(=O)(=O)c2ccc3c4c2CC(=O)N4CC(C)S3)CC1 (centres undefined)	10%	?	21µM*	-8%	-11%
Cc1ccc(C(=O)NCC2CCCN2S(=O)(=O)c2ccc(C)cc2)cc1 (centres undefined)	4%	1%	8%	-4%	-7%
CNc1snc(C)c1C(=O)OCC(=O)c1ccc(OC)c(F)c1	5%	-1%	11%	-4%	0%
COC(=O)c1ccccc1NC(=O)COc1ccccc1[N+](=O)[O-]	5µM*	1%	?	9%	0%
CCCn1nc(C(=O)NNC(=O)CSC(C)C(=O)Nc2cc(C)on2)c2ccccc2c1=O (centres undefined)	0%	0%	-10%	-2%	1%
COc1ccc(CNCc2cc3c(C(C)(C)C)nn(-c4ccccc4)c3[nH]c2=O)cc1	7%	2%	18µM*	-25%	-4%
Cc1cc(C)cc(N2C(=O)CSC23C(=O)N(CC(=O)NC2CCCCC2)c2ccccc23)c1 (centres undefined)	0%	/	?	?	/
CCN(CC)c1ccc2nc3ccccc3[n+](CC)c2c1	-2%	-3%	9.2µM*	8.2µM*	-14%
Cc1ccc(S(=O)(=O)Nc2nc3ccccc3nc2NCc2ccco2)cc1C	5%	?	21µM*	-5%	-11%
Cc1ccc(NC(=O)CSc2nc(-c3cccs3)nc3cc(=O)[nH]n23)cc1	5%	/	?	-6%	/
Brc1ccc(/C=N/Nc2ccccn2)cc1	13µM*	?	?	2%	10%
COc1cccc(Nc2ccc([N+](=O)[O-])c3nonc23)c1	7%[9.22 µM]	6%	?	18µM*	3%
O=C(Nc1cccnc1)C1(F)C(F)(F)C(F)(F)C(F)(F)C(F)(F)C1(F)F	10µM*	-3%	/	0%	15%
CSC1=N/C(=C\c2cccnc2)C(=O)N1c1ccccc1	3%	1%	5%	7%	1%
O=[S+]([O-])(/C=C/c1nc(Nc2cc(F)cc(F)c2)c2ncn(CC(F)F)c2n1)c1ccccc1	/	/	-14%	-8%	/
COC(=O)/C=C/c1ccc(OC(=O)OC)c(OC(=O)OC)c1	?	-2%	1%	1%	-21%
O=C(CSc1nnc(-c2ccccc2)n1Cc1ccco1)Nc1ccc(S(=O)(=O)N2CCCC2)cc1	3%	-2%	16µM*	-26%	-6%
Cc1ccc(C(=O)NC(Cc2cccc(C(F)(F)F)c2)C(=O)O)cc1 (centres undefined)	-1%	3%	-8%	0%	14%
COc1cc(S(=O)(=O)NCCOC23CC4CC(CC(C4)C2)C3)c(OC)cc1Cl	0%	0%	21µM*	-1%	-14%
